These results are taken from PubChem BioAssay (NCI).

A short description of assay [1]: NCI Yeast Anticancer Drug Screen. Data for the rad50 strain (AID 155).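 Further: 0% = growth of vehicle-only cultures of the same strain.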 The settings on record: S. cerevisiae rad50 strain growth inhibition, active compounds read high. Summed up:
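Relative growth inhibition (compound vs vehicle) was measured in yeast with a defined repair-gene alteration.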

Assay [2] in a line: NCI Yeast Anticancer Drug Screen. Data for the mec2-1 strain (AID 157). As to conditions: S. cerevisiae mec2-1 strain, active compounds read high. Summed up: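 Each compound was tested on mec2-1 yeast, a strain altered in DNA damage repair or cell cycle control. Growth inhibition is reported relative to vehicle.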
Assay [3] is described as follows: NCI Yeast Anticancer Drug Screen. Data for the sgs1 mgt1 strain (AID 161).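 Further: 0% = growth of cultures given vehicle only.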 The settings on record: S. cerevisiae sgs1 mgt1 strain, active compounds read high. Summed up:
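Genetically altered yeast, compound exposure, growth inhibition relative to vehicle.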

The nature of assay [4]: NCI Yeast Anticancer Drug Screen. Data for the cln2 rad14 strain (AID 165).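 Further: 0% = growth equal to vehicle treated cultures.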 The settings on record: S. cerevisiae cln2 rad14 strain, active compounds read high. Summed up:
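Test compounds were added to cln2 rad14 yeast cultures; inhibition of growth was then determined by comparison with vehicle treatment.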

Assay [5] can be described thus: NCI Yeast Anticancer Drug Screen. Data for the bub3 strain (AID 167). As to conditions: S. cerevisiae bub3 mutant strain, active compounds read high. A digest of the protocol:
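Screening used yeast with an engineered genetic alteration affecting cell cycle control. Compound-exposed cultures were compared with vehicle cultures, and reduced growth was taken as inhibition.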

Assay [6] is described as follows: NCI Yeast Anticancer Drug Screen. Data for the mlh1 rad18 strain (AID 175). As to conditions: S. cerevisiae mlh1 rad18 strain growth inhibition, active compounds read high. Summed up: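 Inhibition values reflect reduced growth of mutant yeast versus vehicle-treated controls following compound exposure; the mutations affect DNA damage repair.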
The mark [7] stands for this setting: at 5.0 µM (retest, dose inferred, filed as 0.5).
The mark [8] stands for this setting: at 50.0 µM (retest, dose inferred, filed as 5.0).

This is part of a sample that, as a whole, favours compounds with a hit. Of some 79,000 tested, about 15% had one in any assay. A number with no mark means an inactive call. Activity calls are given as the source filed them. No stated cut-off is given here; in the data, active means growth inhibition above about 70%; inactive means the rest.

With `O=CNC(CCCC(=O)O)Cc1cc2ccccc2c2ccccc12` (stereo not given), the growth inhibition in assay [1] (setting [7]) was 5%; in assay [1] (setting [8]), 17%; in assay [1] (at 50.0 µM) it was 94.5% (active); in assay [2] (setting [7]), 13%; in assay [2] (setting [8]), 31%; in assay [2] (at 50.0 µM), 95% (active). Also, the growth inhibition in assay [3] (setting [7]) is 5%; in assay [3] (setting [8]) it was 11%; in assay [3] (at 50.0 µM), 95.6% (active); in assay [4] (setting [7]), 7%; in assay [4] (setting [8]) it was 22%; in assay [4] (at 50.0 µM), 93.7% (active). For the same compound, the growth inhibition was -8% in assay [5] (setting [7]); -4% in assay [5] (setting [8]); 94.8% (active) in assay [5] (at 50.0 µM); -3% in assay [6] (setting [7]); 9% in assay [6] (setting [8]); 94.5% (active) in assay [6] (at 50.0 µM).
On to `O=NN(CCCl)C(=O)Nc1cc(Cl)ccc1O`, for which the growth inhibition is -8% in assay [1] (setting [7]); 57% in assay [1] (setting [8]); 86.2% (active) in assay [1] (at 50.0 µM); -8% in assay [2] (setting [7]); 30% in assay [2] (setting [8]); 36.1% in assay [2] (at 50.0 µM). Also, the growth inhibition in assay [3] (setting [7]) is -5%; in assay [3] (setting [8]), 46%; in assay [3] (at 50.0 µM), 72.5% (active); in assay [4] (setting [7]), -3%; in assay [4] (setting [8]) it was 13%; in assay [4] (at 50.0 µM), 8.45%. In addition, the growth inhibition in assay [5] (setting [7]) is -21%; in assay [5] (setting [8]), -16%; in assay [5] (at 50.0 µM), 37.1%; in assay [6] (setting [7]), 5%; in assay [6] (setting [8]), 81% (active); in assay [6] (at 50.0 µM) it was 90.1% (active).
On to `COc1ccc2c(c1OC)C1=C(C2=O)c2cc3c(cc2CCN1)OCO3`, for which the growth inhibition was -4% in assay [1] (setting [7]); 76% (active) in assay [1] (setting [8]); 23.1% in assay [1] (at 50.0 µM); 0% in assay [2] (setting [7]); 86% (active) in assay [2] (setting [8]); 45.7% in assay [2] (at 50.0 µM). Besides, the growth inhibition in assay [3] (setting [7]) was 9%; in assay [3] (setting [8]), 92% (active); in assay [3] (at 50.0 µM), 61.5%; in assay [4] (setting [7]) it was 2%; in assay [4] (setting [8]), 95% (active); in assay [4] (at 50.0 µM) it was 40.9%. The growth inhibition in assay [5] (setting [7]) was -15%; in assay [5] (setting [8]) it was 51%; in assay [5] (at 50.0 µM), 68.4%; in assay [6] (setting [7]), 8%; in assay [6] (setting [8]) it was 93% (active); in assay [6] (at 50.0 µM), 53.1%.
On to `CCn1c(O)c(C=Nc2ccccc2)s/c1=N/Nc1nc(-c2ccc(O)c(O)c2)cs1`, for which the growth inhibition in assay [1] (setting [7]) was 0%; in assay [1] (setting [8]) it was 21%; in assay [1] (at 50.0 µM), 57%; in assay [2] (setting [7]), -22%; in assay [2] (setting [8]) it was 1%; in assay [2] (at 50.0 µM), 48.4%. The growth inhibition in assay [3] (setting [7]) was -6%; in assay [3] (setting [8]), 11%; in assay [3] (at 50.0 µM) it was 72.2% (active); in assay [4] (setting [7]), -10%; in assay [4] (setting [8]), 6%; in assay [4] (at 50.0 µM), 41.5%. Moreover, the growth inhibition in assay [5] (setting [7]) is -7%; in assay [5] (setting [8]) it was 38%; in assay [5] (at 50.0 µM) it was 79% (active); in assay [6] (setting [7]) it was -17%; in assay [6] (setting [8]), 25%; in assay [6] (at 50.0 µM), 66%.
For the compound `Cc1cc(Cl)ccc1Nc1sc(C(=O)c2cc3cc(Cl)ccc3o2)c(N)c1C#N`, the growth inhibition in assay [1] (setting [7]) is 16%; in assay [1] (setting [8]), 53%; in assay [1] (at 50.0 µM) it was 23.7%; in assay [2] (setting [7]), -3%; in assay [2] (setting [8]), 48%; in assay [2] (at 50.0 µM), 45.5%. Further, the growth inhibition is 8% in assay [3] (setting [7]); 65% in assay [3] (setting [8]); 45% in assay [3] (at 50.0 µM); 6% in assay [4] (setting [7]); 84% (active) in assay [4] (setting [8]); 83% (active) in assay [4] (at 50.0 µM). The growth inhibition in assay [5] (setting [7]) is 13%; in assay [5] (setting [8]), 55%; in assay [5] (at 50.0 µM), 50.1%; in assay [6] (setting [7]), -7%; in assay [6] (setting [8]), 66%; in assay [6] (at 50.0 µM), 36.5%.
Consider `CCc1ccccc1NC(=O)C(=O)CC(=O)c1ccc(Cl)s1`, for which the growth inhibition in assay [1] (setting [7]) is 1%; in assay [1] (setting [8]), 1%; in assay [1] (at 50.0 µM), 45.1%; in assay [2] (setting [7]) it was -2%; in assay [2] (setting [8]) it was -40%; in assay [2] (at 50.0 µM) it was 2.6%. For the same compound, the growth inhibition in assay [3] (setting [7]) was -1%; in assay [3] (setting [8]), 2%; in assay [3] (at 50.0 µM) it was 6.85%; in assay [4] (setting [7]) it was -2%; in assay [4] (setting [8]) it was 6%; in assay [4] (at 50.0 µM), 26.2%. For the same compound, the growth inhibition is 2% in assay [5] (setting [7]); 1% in assay [5] (setting [8]); -9.55% in assay [5] (at 50.0 µM); 0% in assay [6] (setting [7]); 5% in assay [6] (setting [8]); -0.1% in assay [6] (at 50.0 µM).
Consider `Cc1cc(Nc2ccc(N=Nc3ccc(O)c4ncccc34)cc2)nc(C)n1`, for which the growth inhibition was 1% in assay [1] (setting [7]); 31% in assay [1] (setting [8]); 71.1% (active) in assay [1] (at 50.0 µM); -4% in assay [2] (setting [7]); 21% in assay [2] (setting [8]); 52.5% in assay [2] (at 50.0 µM). Further, the growth inhibition in assay [3] (setting [7]) was -2%; in assay [3] (setting [8]) it was 35%; in assay [3] (at 50.0 µM) it was 47.9%; in assay [4] (setting [7]), -41%; in assay [4] (setting [8]) it was 6%; in assay [4] (at 50.0 µM), 23%. Further, the growth inhibition in assay [5] (setting [7]) is 5%; in assay [5] (setting [8]), 4%; in assay [5] (at 50.0 µM), 60.9%; in assay [6] (setting [7]), 0%; in assay [6] (setting [8]), 37%; in assay [6] (at 50.0 µM), 75.5% (active).
`C/C=C/C1=C(Cl)C(=O)[C@@H](Cl)[C@@]1(O)C(=O)OC`: the growth inhibition was 48% in assay [1] (setting [7]); 97% (active) in assay [1] (setting [8]); 87% (active) in assay [1] (at 50.0 µM); 61% in assay [2] (setting [7]); 99% (active) in assay [2] (setting [8]); 90.1% (active) in assay [2] (at 50.0 µM). The growth inhibition in assay [3] (setting [7]) was 78% (active); in assay [3] (setting [8]), 99% (active); in assay [3] (at 50.0 µM) it was 91% (active); in assay [4] (setting [7]) it was 21%; in assay [4] (setting [8]), 97% (active); in assay [4] (at 50.0 µM), 79.2% (active). Moreover, the growth inhibition is 66% in assay [5] (setting [7]); 95% (active) in assay [5] (setting [8]); 87.3% (active) in assay [5] (at 50.0 µM); 85% (active) in assay [6] (setting [7]); 99% (active) in assay [6] (setting [8]); 90.2% (active) in assay [6] (at 50.0 µM).
In the case of `CSC(=S)n1nc(-c2cccs2)c(N=Nc2ccccc2)c1C(F)(F)F`, the growth inhibition in assay [1] (setting [7]) is 5%; in assay [1] (setting [8]) it was 97% (active); in assay [1] (at 50.0 µM), 93% (active); in assay [2] (setting [7]), -1%; in assay [2] (setting [8]) it was 98% (active); in assay [2] (at 50.0 µM), 96.8% (active). Further, the growth inhibition in assay [3] (setting [7]) was 8%; in assay [3] (setting [8]), 97% (active); in assay [3] (at 50.0 µM) it was 93% (active); in assay [4] (setting [7]), 6%; in assay [4] (setting [8]) it was 97% (active); in assay [4] (at 50.0 µM), 65.3%. Moreover, the growth inhibition in assay [5] (setting [7]) is 2%; in assay [5] (setting [8]), 97% (active); in assay [5] (at 50.0 µM), 78% (active); in assay [6] (setting [7]) it was 1%; in assay [6] (setting [8]), 95% (active); in assay [6] (at 50.0 µM), 94.4% (active).
Consider `[N-]=[N+]=NCC(O)c1ccc2c(c1)[nH]c1ccccc12` (stereo not given), for which the growth inhibition in assay [1] (setting [7]) was -11%; in assay [1] (setting [8]) it was 30%; in assay [1] (at 50.0 µM) it was 47.9%; in assay [2] (setting [7]) it was -7%; in assay [2] (setting [8]) it was 30%; in assay [2] (at 50.0 µM), 29.6%. The growth inhibition in assay [3] (setting [7]) was -5%; in assay [3] (setting [8]) it was 41%; in assay [3] (at 50.0 µM), 27.6%; in assay [4] (setting [7]) it was -8%; in assay [4] (setting [8]), 23%; in assay [4] (at 50.0 µM), 81.8% (active). Besides, the growth inhibition in assay [5] (setting [7]) is -4%; in assay [5] (setting [8]), 36%; in assay [5] (at 50.0 µM), 64%; in assay [6] (setting [7]) it was 24%; in assay [6] (setting [8]), 68%; in assay [6] (at 50.0 µM), 75.4% (active).
